Test [1] can be described thus: qHTS assay to identify small molecule agonists of the vitamin D receptor (VDR) signaling pathway - cell viability counter screen (AID 743224). Also: series mostly up to about 63 µM; nearly all actives have a fitted effect of over 50% in size. The method in brief: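 Viability is measured in the same wells as the VDR-bla reporter assay: after 16 h compound treatment and 2 h substrate loading, CellTiter-Glo is added and luminescence read 30 min later.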
For orientation: qHTS replaces the single test concentration by a dilution series.

Test [2] in a line: qHTS assay to identify small molecule antagonists of the vitamin D receptor (VDR) signaling pathway - cell viability counter screen (AID 743225). Also: nearly all actives have a fitted effect of over 50% in size. The method in brief:
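Luminescent cell viability (CellTiter-Glo) in VDR-bla HEK 293T cells after 16 h compound exposure at 37C in the presence of 3 nM final 1-alpha,25-dihydroxy vitamin D3.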

Test [3] can be described thus: qHTS assay to identify small molecule agonists of the NFkB signaling pathway - cell viability counter screen (AID 1159515; calls by dose curve; also: series mostly up to about 61 µM; nearly all actives have a fitted effect of over 55% in size). An outline of the steps: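 Multiplexed viability readout: after the 5 hr compound exposure and 1.5 hr FRET substrate step, CellTiter-Glo reagent went into the same NFkB-bla ME-180 wells; ATP luminescence was measured after 30 min at room temperature.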

Test [4] is described as follows: qHTS assay to identify small molecule agonists of the endoplasmic reticulum stress response signaling pathway (AID 1159516; active = well fitted activation curve with a large enough effect in the signal ratio in the repeat runs, not every such curve was filed as active; the % refers to the signal ratio). The method in brief:
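Tox21 10K library screened in quantitative HTS format on ESRE-bla HeLa cells, a beta-lactamase reporter under ER stress response element control; 5 hr treatment, FRET read.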

Test [5] is described as follows: qHTS assay to identify small molecule agonists of the endoplasmic reticulum stress response signaling pathway - cell viability counter screen (AID 1159517; calls by dose curve; also: series mostly up to about 61 µM; nearly all actives have a fitted effect of over 50% in size). The method in brief:
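Cells, HeLa ESRE-bla; density, 1,500/well; dosing, 5 hr at 37 C, 5% CO2; readout, CellTiter-Glo luminescence after 30 min RT.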

The nature of test [6]: qHTS assay to identify small molecule antagonists of the retinoid-related orphan receptor gamma (ROR-gamma) signaling pathway - cell viability counter screen (AID 1159520). Also: nearly all actives have a fitted effect of over 50% in size. The method in brief: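 Cytotoxicity was read from cellular ATP (CellTiter-Glo luminescence) after 16 hr at 37 C with 1 uM doxycycline induction. The inducer was added 2 hr after compound transfer to Tet-on ROR gamma CHO cells.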

Test [7] concerns the target Nuclear receptor ROR-gamma (Homo sapiens) (UniProt P51449). Kind of test: qHTS assay to identify small molecule antagonists of the retinoid-related orphan receptor gamma (ROR-gamma) signaling pathway (AID 1159521). The method in brief:
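CHO cells expressing RORγ under a TET-on promoter, luciferase under RORE control. Dox 1 uM final, 16 h; compounds added 2 h prior. Luminescence decrease measured.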

The nature of test [8]: qHTS assay to identify small molecule agonists of the AP-1 signaling pathway - cell viability counter screen (AID 1159525; calls by dose curve; also: nearly all actives have a fitted effect of over 55% in size). The method in brief: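 Luminescent ATP readout (Cell Titer Glo, 30 min RT), normalised to DMSO and tetra n-octyl ammonium bromide controls. Cells were ME-180 AP-1-bla in 0.5% dialyzed FBS Opti-MEM, with a 5 h, 37 °C compound exposure.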
A short description of test [9]: qHTS assay to identify small molecule agonists of the AP-1 signaling pathway (AID 1159526; calls by dose curve).
The target of test [10] is Retinoic acid receptor RXR-alpha (Homo sapiens) (UniProt P19793). Kind of test: qHTS assay to identify small molecule agonists of the RXR signaling pathway (AID 1159527; calls by dose curve; also: nearly all actives have a fitted effect of over 35% in size). The method in brief: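 Beta-lactamase reporter assay, agonist format. Engineered HEK 293T line, charcoal-stripped FBS at 2%, overnight (16 hr) exposure, fluorescence at 460 and 530 nm after 405 nm excitation.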

The nature of test [11]: qHTS assay to identify small molecule agonists of the RXR signaling pathway - cell viability counter screen (AID 1159529). The method in brief: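 Same-well viability check after the LiveBLAzer FRET read: CellTiter-Glo added, luminescence measured after 30 min at room temperature. Reporter HEK 293T cells had been treated with compounds for 16 hr following a 5 hr preincubation.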

A short description of test [12]: qHTS assay to identify small molecule antagonists of the retinoid acid receptor (RAR) signaling pathway - cell viability counter screen (AID 1159551). Also: nearly all actives have a fitted effect of over 35% in size. An outline of the steps: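 Cytotoxicity counter screen in C3RL4 cells: 6 h compound exposure with 1 uM retinol (final), viability from cellular ATP by luminescence.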
Test [13] in a line: qHTS assay to identify small molecule antagonists of the retinoic acid receptor (RAR) signaling pathway (AID 1159552; also: nearly all actives have a fitted effect of over 50% in size). An outline of the steps: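 Readout: luciferase luminescence, 30 min post-reagent at RT. Setup: C3RL4 RARE reporter cells, compounds plus retinol 1 uM final, 6 hr incubation at 37 C and 5% CO2.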
Test [14] can be described thus: qHTS assay to identify small molecule agonists of the retinoic acid receptor (RAR) signaling pathway (AID 1159553). Also: potency is read from the fitted curve at half-maximal effect. The method in brief: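 Agonist activity was scored in C3RL4 cells bearing a retinoic acid response element luciferase construct. Cells were treated with compounds for 6 hr at 37 C, and luciferase signal was measured as luminescence.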
Test [15] can be described thus: qHTS assay to identify small molecule agonists of the NFkB signaling pathway (AID 1159509; active = well fitted curve in the direction sought with a large enough effect in the signal ratio in the repeat runs, not every such curve was filed as active; the % refers to the signal ratio; also: series mostly up to about 61 µM). The method in brief:
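NFkB-bla ME-180 cells with a beta-lactamase reporter under an NF-kB response element were plated overnight, treated with compounds in DMSO for 5 hr at 37 C, then loaded with FRET substrate for 1.5 hr at room temperature.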

Test [16] can be described thus: qHTS assay to identify small molecule antagonists of the estrogen related receptor (ERR) signaling pathway (AID 1224819). The method in brief: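 Compounds dissolved in DMSO were pin-transferred onto ERR cells that had been plated 6 h earlier, and cells were then incubated 18 h at 37 C; signal was luciferase luminescence via One-Glo.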
The nature of test [17]: qHTS assay to identify small molecule agonists of the estrogen related receptor (ERR) signaling pathway (AID 1224820). The method in brief: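 ERR reporter cells (NTP line) plated 2,000/well, incubated 6 h at 37 C/5% CO2, then pinned with compounds in DMSO and held 18 h at 37 C. One-Glo added; luminescence read after 30 min at room temperature.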
In test [18] the test system is estrogen-related receptor alpha (ERRalpha) with PGC-1alpha coactivator, human. Description: qHTS assay to identify small molecule antagonists of the estrogen related receptor signaling pathway with the pleiotropic PPARgamma coactivator (PGC) (AID 1224821; calls by dose curve). The method in brief: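 Cells engineered for PGC/ERR signalling (line from NTP) were plated 6 h at 37 C/5% CO2, then exposed to DMSO-dissolved compound for 18 h at 37 C. Luciferase activity was read by One-Glo luminescence after 30 min at room temperature.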

A short description of test [19]: qHTS assay to identify small molecule antagonists of the estrogen related receptor (ERR) signaling pathway - cell viability counter screen (AID 1224818).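 Also: series mostly up to about 46 µM; viability measured after 17.5 h of compound exposure.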 An outline of the steps:
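Cells carrying the ERR pathway reporter were seeded and incubated for 6 hours before compound addition. After a 17.5-hour exposure at 37 C, live-cell protease activity was measured by CellTiter-Fluor fluorescence following 30 minutes of incubation.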

Test [20] is described as follows: qHTS assay to identify small molecule antagonists of the estrogen related receptor signaling pathway with the pleiotropic PPARgamma coactivator (PGC) cell viability counter screen (AID 1224822;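 also: series mostly up to about 46 µM; viability read after 17.5 h compound exposure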). An outline of the steps:
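Seed PGC/ERR cells (2,000/well); incubate 6 h at 37 C/5% CO2; pin-transfer compounds in DMSO; incubate 17.5 h at 37 C; add CellTiter-Fluor; after 30 min read fluorescence.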

This is an account of results in PubChem BioAssay (Tox21).

Results filed as inconclusive are left out. Values without a mark were called inactive. The source made the active and inactive calls. Unless noted, calls follow the shape of the dose curve; as a rule, active = well fitted curve in the direction sought with a large enough effect in the repeat runs; inconclusive = weak or mixed curves; inactive = no such curve, though single readings can be large; an effect the other way counts as inactive or inconclusive.

Chain of Retinoic acid receptor RXR-alpha (Homo sapiens) (P19793 whole entry, looked up): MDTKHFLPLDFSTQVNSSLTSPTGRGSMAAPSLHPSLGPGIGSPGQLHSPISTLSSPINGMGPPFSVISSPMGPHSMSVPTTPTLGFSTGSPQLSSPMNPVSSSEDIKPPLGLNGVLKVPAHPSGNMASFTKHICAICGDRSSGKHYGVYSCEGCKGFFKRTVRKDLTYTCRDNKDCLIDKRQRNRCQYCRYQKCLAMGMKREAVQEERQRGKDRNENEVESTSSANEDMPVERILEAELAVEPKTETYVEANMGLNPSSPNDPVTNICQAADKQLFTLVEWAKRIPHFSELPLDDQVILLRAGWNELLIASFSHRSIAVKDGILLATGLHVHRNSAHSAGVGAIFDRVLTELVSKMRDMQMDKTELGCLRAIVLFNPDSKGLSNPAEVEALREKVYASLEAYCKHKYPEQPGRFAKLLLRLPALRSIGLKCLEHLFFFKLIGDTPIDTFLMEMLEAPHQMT

With `C#CC(C)N(C)C(=O)Nc1ccc(Cl)cc1` (configuration not stated), the Potency entry in [1], in [5] and in test [10] was “inactive” in each case. The call in test [2], in [3], in test [4], in test [6], in [7] and in test [8] was inactive. Moreover, the result in test [9], in test [11], in test [12] and in test [13] was inactive. Further, the Potency in [14] was 38.5 µM (active).
With `CCNC(=O)C1CC(C)CCC1C(C)C` (configuration not stated), the Potency result in test [1], in [5] and in [10] was “inactive” throughout. Further, the outcome in [15], in test [4], in test [6], in [7], in [8] and in [9] was inactive. Moreover, the call in test [11] and in [12] was inactive.
`CC(C)CCCCOC(=O)c1ccccc1C(=O)OCCCCC(C)C`: the Potency entry in test [1], in test [5] and in [10] was “inactive” each time. Also, the outcome in test [15], in [4], in test [6], in test [7], in [8] and in [9] was inactive. The outcome in test [11] and in [12] was inactive.
Regarding `O=C(NCCc1c[nH]c2ccccc12)c1cccnc1`, the Potency result in test [1], in [5] and in [10] was “inactive” each time. Moreover, the result in test [15], in [4], in test [6], in test [7], in test [8] and in test [9] was inactive. Besides, the result in test [12] and in [13] was inactive. The Potency in [14] is 21.1 µM (active).
Regarding `N[C@@H](CCC(=O)Nc1ccc([N+](=O)[O-])cc1)C(=O)O`, the Potency entry in test [1], in [5], in test [10] and in test [14] was “inactive” throughout. Also, the molecule was classed as inactive in test [15], in test [4], in [6], in test [7], in test [8] and in [9]. The molecule was classed as inactive in [11], in test [12] and in test [13].
As for `O=C(CCN1CCN(CCO)CC1)N1c2ccccc2Sc2ccc(C(F)(F)F)cc21`, the Potency entry in [1], in [5] and in [10] was “inactive” throughout. The molecule was called inactive in test [2], in test [15], in test [3], in test [7], in [8] and in test [9]. Besides, in test [11], the molecule was classed as inactive.
Regarding `COc1ccc2c(c1OC)C(=O)O[C@@H]2[C@H]1c2c(cc3c(c2OC)OCO3)CCN1C`, the Potency result in test [1], in test [5] and in test [10] was “inactive” in each case. The result in test [2], in test [15], in test [4], in [6], in [7] and in test [8] was inactive. The molecule was called inactive in test [9], in test [11], in test [12], in test [13], in test [16] and in [17]. In addition, the molecule was classed as inactive in test [18].
For the molecule `C[C@@H]1O[C@@H](O[C@@H]2[C@@H](O)[C@H](OCCc3ccc(O)c(O)c3)O[C@H](CO[C@@H]3O[C@H](CO)[C@@H](O)[C@H](O)[C@H]3O)[C@H]2OC(=O)/C=C/c2ccc(O)c(O)c2)[C@H](O)[C@H](O)[C@H]1O`, the Potency entry in [1], in test [5], in test [10] and in [14] was “inactive” each time. In addition, the molecule was classed as inactive in test [2], in test [15], in [4], in [6], in test [7] and in test [9]. The molecule was classed as inactive in test [11], in test [12] and in test [13].
For `CC(=O)NCc1c(I)c(NC(C)=O)c(I)c(C(=O)O)c1I`, the Potency result in [1], in test [5] and in [10] was “inactive” in each case. Besides, the call in test [2], in [15], in test [6], in [7], in test [8] and in test [9] was inactive. Besides, the result in [12] was inactive.
As for `COCCOCCOCCOCCO`, the Potency entry in [1], in test [5] and in test [10] was “inactive” each time. The molecule was classed as inactive in [15], in test [6], in test [7], in test [9], in test [11] and in test [12].
Consider `CC[C@H](C)C(=O)O[C@H]1C[C@H](O)C=C2C=C[C@H](C)[C@H](CC[C@@H](O)C[C@@H](O)CC(=O)O)[C@H]21`, for which the Potency entry in test [1], in test [5] and in [10] was “inactive” each time. For the same molecule, the outcome in [2], in [15], in test [6], in test [7], in test [8] and in test [9] was inactive. The call in [11], in test [12] and in test [13] was inactive.
Consider `CC(C)CCCC(C)(C)O`, for which the Potency result in test [1], in [5] and in test [10] was “inactive” in each case. Besides, the molecule was called inactive in [15], in test [3], in test [7], in [8], in test [9] and in test [11]. Also, the call in test [12] was inactive.
As for `CC(C)NCC(O)COc1cccc2[nH]ccc12` (configuration not stated), the Potency result in test [1], in [5] and in [10] was “inactive” throughout. Besides, the molecule was classed as inactive in [2], in test [15], in test [4], in [6], in [7] and in test [8]. The call in [9], in [11], in test [12], in [19] and in test [20] was inactive.
Consider `Oc1ccccc1-c1nnco1`, for which the Potency result in test [1], in test [5] and in [10] was “inactive” throughout. Besides, the call in test [3], in test [4], in test [6], in [7], in test [8] and in test [9] was inactive. The result in [11], in test [12] and in test [13] was inactive.
As to `CC(C)=CCOC(=O)c1ccccc1`, the Potency result in test [1], in [5], in test [10] and in test [14] was “inactive” throughout. Besides, the result in test [15], in test [4], in [6], in [7], in test [8] and in [9] was inactive. The molecule was classed as inactive in test [11] and in test [13].
Consider `CCOc1cc([N+](=O)[O-])c(OCC)cc1N1CCOCC1`, for which the Potency entry in test [1], in [5], in test [10] and in test [14] was “inactive” throughout. Besides, the call in [15], in test [4], in test [6], in test [7], in test [8] and in test [9] was inactive. Also, the result in [11], in test [12] and in test [13] was inactive.
